Data from PubChem BioAssay (NCI).
This is part of a sample that, as a whole, favours compounds with a hit. Of some 83,000 tested, about 20% had one in any assay.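 Note: values are percent growth. 100 is the growth of untreated cells, values between 100 and 0 indicate rising inhibition; between -100 and 0 indicates cell death.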 Values without a mark were called inactive. Calls of active or inactive are those of the source. Rule for the calls: active = growth percent below 10; inactive = the rest.

Test system: SK-OV-3 ovarian
Experiment: NCI-60 one-dose screen, 48 h (100 = growth as untreated, 0 = no growth, -100 = all killed)
Conditions: 10 µM unless noted

Which growth does the source give for `CC/C=C\C[C@H](O)C/C=C1/C(=O)C(Cl)=C[C@@H]1C/C=C\CCCC(=O)OC` here?
The growth was 8.03% (active).

How did the growth turn out when `CCOC(=O)CC/C(C)=N\Nc1ccc([N+](=O)[O-])cc1` was run?
Its growth is 57.8%.

For `CC(C)N(Cc1ccc(CN(C(=O)CCl)C(C)C)cc1)C(=O)CCl`, which growth is on record?
The growth was 49.7%.

With `COc1cc(CCn2nnc3c(NCCCCO)ncnc32)cc(OC)c1` as the compound, how does the growth read?
The growth was 111%.

With `CCN1C(=O)N(CC)C2Nn3c(s/c(=C\c4cccc(F)c4)c3=O)=NC21` (configuration not stated) as the compound, how does the growth read?
The growth was 102%.

How did the growth turn out when `O=C1c2ccccc2C(=O)c2c1oc1oc3c(c(=O)c21)c(=O)n(-c1ccccc1)c1ccccc31` was run?
Its growth is 67.3%.

With `Cc1c(C2=NNC(c3ccc4c(c3)OCO4)C2)[n+]([O-])c2ccccc2[n+]1[O-]` (configuration not stated) as the compound, how does the growth read?
Its growth is 97.1%.

Which growth does the source give for `c1ccc(CCn2nnc3c(Nc4ccc(N5CCOCC5)cc4)ncnc32)cc1` here?
The growth was 93.1%.

How did the growth turn out when `COc1ccc(C2SCC(=O)N2NC(=O)c2ccc(NC(=O)c3ccccn3)cc2)cc1OC` (configuration not stated) was run?
Its growth is 102%.

Test system: IGROV1 ovarian
Experiment: as above
Conditions: 10 µM unless noted

Which growth does the source give for `Cc1ccc(C2=NN(c3ccc(S(N)(=O)=O)cc3)C(c3cn(-c4ccccc4)nc3-c3ccccc3)C2)cc1` (configuration not stated) here?
The growth was 88.5%.

Which growth does the source give for `CCN1C(=O)N(CC)C2C1NN=c1s/c(=C\c3cccc(F)c3)c(=O)n12` (configuration not stated) here?
Its growth is 29.9%.

For `O=c1[nH]c(-c2cn(-c3ccc(Cl)cc3)nn2)nc2ccccc12`, which growth is on record?
The growth was 74.1%.

With `C=CCN=C1NC(=O)/C(=C/c2cc(C(C)(C)C)c(O)c(C(C)(C)C)c2)S1` as the compound, how does the growth read?
The growth was 85.7%.

For `O=c1[nH]c(CN2CCN(c3ccccc3F)CC2)nc2sc3c(c12)CCC3`, which growth is on record?
The growth was 84.7%.

`COc1ncc(-c2ccc3ncnc(Nc4cccc(Cl)c4)c3c2)cc1NS(=O)(=O)C1CC1` was tested. Which growth did it give?
The growth was -38.6% (active).

How did the growth turn out when `Nc1nc(Cl)c2c(ncn2Cc2ccc(CCl)cc2)n1` was run?
The growth was 76.5%.

How did the growth turn out when `O=S(=O)(NCCCNc1cc(-c2cn(-c3ccccc3)nc2-c2cccc(O)c2)ccn1)c1cccc2ccccc12` was run?
Its growth is 51%.

With `CC1CCN(C(=O)CSc2nc3sc4c(c3c(=O)[nH]2)CCCC4)CC1` as the compound, how does the growth read?
Its growth is 87.7%.

With `Cc1cc(Nc2nc(C(=O)Nc3ccccc3)nc3ccccc23)n[nH]1` as the compound, how does the growth read?
The growth was 39.6%.

With `O=[N+]([O-])c1cc(S(=O)(=O)OCC2CO2)ccc1Cl` (configuration not stated) as the compound, how does the growth read?
The growth was 52.6%.

With `N#CC1=C(N)n2nc(-c3ccncc3)nc2NC1c1cccc2ccccc12` (configuration not stated) as the compound, how does the growth read?
The growth was 91.2%.

Which growth does the source give for `O=C1NC(Cc2c[nH]c3ccccc23)C(=O)N1Cc1ccc(Cl)cc1` (configuration not stated) here?
Its growth is 85.2%.

For `CSc1ccccc1C#C/C=C\C#Cc1ccccc1N1CCCC1=O`, which growth is on record?
The growth was -32.2% (active).

With `CC(C)CCN(CCCNc1c2c(nc3ccccc13)CCCC2)CCC(C)C` as the compound, how does the growth read?
The growth was 81.8%.

Which growth does the source give for `O=C(CC(O)c1ccncc1)c1ccccc1` (configuration not stated) here?
Its growth is 18%.

For `Nc1c(C(=O)Nc2cccc([N+](=O)[O-])c2)sc2nc3c(cc12)C(O)CCC3` (configuration not stated), which growth is on record?
Its growth is 52.5%.

For `CCN(CC)CCSc1c2ccc(Cl)cc2nc2ccc(OC)cc12`, which growth is on record?
Its growth is 98.1%.

Which growth does the source give for `CNC(=O)Cc1nc(-c2cccc(NS(=O)(=O)c3c(F)cccc3F)c2F)c(-c2ccnc(Nc3ccccc3)n2)s1` here?
The growth was 17.5%.

Which growth does the source give for `CC(=O)Nc1ccc(S(=O)(=O)N2C(=O)CCC2C(=O)Nc2ccccc2)cc1` (configuration not stated) here?
The growth was 28.9%.

`Nc1cccc2c1CN(C1CCC(=O)NC1=O)C2=O` (configuration not stated) was tested. Which growth did it give?
The growth was 29.8%.

How did the growth turn out when `C=CC(=O)N[C@H](/C=C/C(=O)OCC)Cc1ccc(-c2cc(Cl)cc(Cl)c2)cc1` was run?
The growth was 93%.

With `CCOC(=O)CC(C#N)(CC(=O)OCC)C(=O)OCC` as the compound, how does the growth read?
The growth was 118%.

For `CCN(CC)CCCNc1nc(C)cc(Nc2ccc3nc(C)cc(N)c3c2)n1`, which growth is on record?
Its growth is 97.8%.

With `O=c1cc(C2NCCc3c2[nH]c2ccccc32)c2c(ccc3ccccc32)o1` (configuration not stated) as the compound, how does the growth read?
Its growth is 33.4%.

With `Nc1nc(N)c2nc(CNc3ccc(C(=O)CC(CCC(=O)O)C(=O)O)cc3)cnc2n1` (configuration not stated) as the compound, how does the growth read?
Its growth is -58.5% (active).

`O=C1Nc2cc(Cl)ccc2/C1=C/c1ccc(N2CCOCC2)s1` was tested. Which growth did it give?
Its growth is 45.3%.

For `O=S(=O)(NCCCNc1nccc(-c2c(-c3ccccc3)nc3sccn23)n1)c1ccc(F)cc1`, which growth is on record?
Its growth is 32.9%.

How did the growth turn out when `O=Nc1c(-c2c(O)[nH]c3ccc([N+](=O)[O-])cc23)[nH]c2ccc(O)cc12` was run?
Its growth is 6.36% (active).

With `CC/C=C\C[C@H](O)C/C=C1/C(=O)C(Cl)=C[C@@H]1C/C=C\CCCC(=O)OC` as the compound, how does the growth read?
Its growth is -12.6% (active).

How did the growth turn out when `CCOC(=O)CC/C(C)=N\Nc1ccc([N+](=O)[O-])cc1` was run?
The growth was 71%.

With `CC(C)N(Cc1ccc(CN(C(=O)CCl)C(C)C)cc1)C(=O)CCl` as the compound, how does the growth read?
Its growth is -49.3% (active).

How did the growth turn out when `COc1cc(CCn2nnc3c(NCCCCO)ncnc32)cc(OC)c1` was run?
Its growth is 109%.

`CCN1C(=O)N(CC)C2Nn3c(s/c(=C\c4cccc(F)c4)c3=O)=NC21` (configuration not stated) was tested. Which growth did it give?
The growth was 84.8%.

`O=C1c2ccccc2C(=O)c2c1oc1oc3c(c(=O)c21)c(=O)n(-c1ccccc1)c1ccccc31` was tested. Which growth did it give?
The growth was 71.8%.

For `Cc1c(C2=NNC(c3ccc4c(c3)OCO4)C2)[n+]([O-])c2ccccc2[n+]1[O-]` (configuration not stated), which growth is on record?
Its growth is 84.4%.

`c1ccc(CCn2nnc3c(Nc4ccc(N5CCOCC5)cc4)ncnc32)cc1` was tested. Which growth did it give?
The growth was 95.3%.

Which growth does the source give for `COc1ccc(C2SCC(=O)N2NC(=O)c2ccc(NC(=O)c3ccccn3)cc2)cc1OC` (configuration not stated) here?
Its growth is 101%.
